# Test results as given in PubChem BioAssay AID1159580 (chemical genetic matrix, 2015).
# In all, about 5,500 compounds went through this assay and about 2,000 (36%) were called active. Another 18% or so got no clear call; they are omitted. The list shows a part of the results. Unmarked numbers belong to inactive results. No stated cut-off is given here; in the data, active means normalized growth mostly below about 0.91 (no sharp cut-off); inconclusive means no clear call, values can overlap the other calls; inactive means mostly above about 0.92.
# Assay: chemical genetic growth profiling, strain panel (AID 1159580);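 further: tested at 20 µM; growth read once vehicle control cultures reached saturation at 30 °C; 1 = growth at the plate median or of vehicle wells; lower values mean less growth of the strain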
# Settings: S. cerevisiae deletion strains, growth OD
structure (smiles),measurement,setting,value
O=C(/C=C/Sc1nc2ccccc2s1)c1ccc(Cl)cc1,normalized growth,"locus YAR019C, strain CDC15, hits give low values",0.977
same,normalized growth,"locus YBL105C, strain PKC1, hits give low values",0.972
same,normalized growth,"locus YBR135W, strain CKS1, hits give low values",0.983
same,normalized growth,"locus YBR136W, strain MEC1, hits give low values",0.986
same,normalized growth,"locus YBR160W, strain CDC28, hits give low values",0.983
same,normalized growth,"locus YDL017W, strain CDC7, hits give low values",0.983
same,normalized growth,"locus YDL028C, strain MPS1, hits give low values",0.987
same,normalized growth,"locus YDL101C, strain DUN1, hits give low values",0.975
same,normalized growth,"locus YDL108W, strain KIN28, hits give low values",0.985
same,normalized growth,"locus YDL132W, strain cdc53, hits give low values",0.983
same,normalized growth,"locus YDL214C, strain PRR2, hits give low values",0.894
same,normalized growth,"locus YDR052C, strain DBF4, hits give low values",0.99
same,normalized growth,"locus YDR054C, strain cdc34, hits give low values",0.969
same,normalized growth,"locus YDR226W, strain ADK1, hits give low values",0.981
same,normalized growth,"locus YDR477W, strain SNF1, hits give low values",0.926
same,normalized growth,"locus YER123W, strain YCK3, hits give low values",0.872
same,normalized growth,"locus YER133W, strain GLC7, hits give low values",0.911
same,normalized growth,"locus YFL009W, strain cdc4, hits give low values",0.98
same,normalized growth,"locus YFL029C, strain CAK1, hits give low values",0.977
same,normalized growth,"locus YFR003C, strain YPI1, hits give low values",0.981
same,normalized growth,"locus YFR019W, strain FAB1, hits give low values",0.932
same,normalized growth,"locus YFR028C, strain CDC14, hits give low values",0.986
same,normalized growth,"locus YGR040W, strain KSS1, hits give low values",0.941
same,normalized growth,"locus YGR052W, strain FMP48, hits give low values",0.92
same,normalized growth,"locus YGR092W, strain DBF2, hits give low values",0.925
same,normalized growth,"locus YHR030C, strain SLT2, hits give low values",0.697 (active)
same,normalized growth,"locus YHR079C, strain IRE1, hits give low values",0.78
same,normalized growth,"locus YHR082C, strain KSP1, hits give low values",0.932
same,normalized growth,"locus YHR205W, strain SCH9, hits give low values",0.743
same,normalized growth,"locus YIL147C, strain SLN1, hits give low values",0.99
same,normalized growth,"locus YJL095W, strain BCK1, hits give low values",0.854
same,normalized growth,"locus YJL128C, strain PBS2, hits give low values",0.954
same,normalized growth,"locus YJL157C, strain FAR1, hits give low values",0.896
same,normalized growth,"locus YJR016C, strain ILV3, hits give low values",0.985
same,normalized growth,"locus YJR066W, strain TOR1 (second series), hits give low values",0.808
same,normalized growth,"locus YJR066W, strain TOR1, hits give low values",0.893
same,normalized growth,"locus YKL048C, strain ELM1, hits give low values",0.958
same,normalized growth,"locus YKL067W, strain YNK1, hits give low values",0.909
same,normalized growth,"locus YKL101W, strain HSL1, hits give low values",0.927
same,normalized growth,"locus YKL193C, strain SDS22, hits give low values",0.986
same,normalized growth,"locus YKL203C, strain TOR2, hits give low values",0.975
same,normalized growth,"locus YLR113W, strain HOG1, hits give low values",0.593 (active)
same,normalized growth,"locus YLR133W, strain CKI1, hits give low values",0.905
same,normalized growth,"locus YLR403W, strain SFP1, hits give low values",0.901
same,normalized growth,"locus YML070W, strain DAK1, hits give low values",0.877
same,normalized growth,"locus YMR001C, strain CDC5, hits give low values",0.978
same,normalized growth,"locus YMR205C, strain PFK2 (second series), hits give low values",0.936
same,normalized growth,"locus YMR277W, strain FCP1, hits give low values",0.988
same,normalized growth,"locus YNL006W, strain LST8, hits give low values",0.979
same,normalized growth,"locus YNL020C, strain ARK1, hits give low values",0.911
same,normalized growth,"locus YNL161W, strain CBK1, hits give low values",0.962
same,normalized growth,"locus YNL183C, strain NPR1, hits give low values",0.923
same,normalized growth,"locus YNL207W, strain RIO2, hits give low values",0.988
same,normalized growth,"locus YNL222W, strain SSU72, hits give low values",0.981
same,normalized growth,"locus YNL307C, strain MCK1 (second series), hits give low values",0.92
same,normalized growth,"locus YOL078W, strain AVO1, hits give low values",0.981
same,normalized growth,"locus YOL136C, strain PFK27, hits give low values",0.83
same,normalized growth,"locus YOR061W, strain CKA2, hits give low values",0.953
same,normalized growth,"locus YOR119C, strain RIO1, hits give low values",0.996
same,normalized growth,"locus YOR231W, strain MKK1, hits give low values",0.811
same,normalized growth,"locus YOR329C, strain SCD5, hits give low values",0.972
same,normalized growth,"locus YPL031C, strain PHO85, hits give low values",0.912
same,normalized growth,"locus YPL153C, strain RAD53, hits give low values",0.942
same,normalized growth,"locus YPL204W, strain HRR25, hits give low values",0.882
same,normalized growth,"locus YPL209C, strain IPL1, hits give low values",0.979
same,normalized growth,"locus YPL256C, strain CLN2, hits give low values",0.72 (active)
same,normalized growth,"locus YPR025C, strain CCL1, hits give low values",0.972
same,normalized growth,"locus YPR106W, strain ISR1, hits give low values",0.985
same,normalized growth,"locus YPR111W, strain DBF20, hits give low values",0.979
same,normalized growth,"strain NNK1, hits give low values",0.981
same,normalized growth,"strain TSCII, hits give low values",0.983
